Laboratory results published in PubChem BioAssay.
The source made the active and inactive calls. Unless noted, no rule for the calls is given here.

Assays:
[1] = compounds binding Alexa647 anti-His antibody – biochemical, small-molecule microarray, 635 nm fluorescence, artefact control for SMM control protein annotation, primary screen (AID 1128); details: higher = more signal;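 also: score merges feature fluorescence with signal-to-noise for each printed compound spot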
[2] = test system: Human papillomavirus type 1a E7 protein (residues 1-88); experiment: HPV1a E7 small-molecule binders, primary screen, biochemical, small-molecule microarray, residues 1-88, 635 nm (AID 1129); details: small-molecule microarray binding, fluorescence 635 nm; higher = more signal
[3] = target: Focal adhesion kinase 1 (Homo sapiens) (UniProt Q05397); experiment: PTK2 protein binding on printed compound slides – biochemical, small-molecule microarray, 635/667 nm fluorescence, BSA, DTT, primary screen (AID 1130); details: 635 nm fluorescence, higher = more signal;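 also: composite of spot emission at 667 nm and signal to noise over triplicate slides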
[4] = test system: Fibrinogen (Alexa647-labelled); experiment: Alexa647-fibrinogen binding to printed small molecules – biochemical, small-molecule microarray, 635/667 nm fluorescence, artefact control for SMM control-protein annotation, profiling panel (AID 1131); details: fibrinogen-A647 binding fluorescence, higher = more signal;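 also: z-score merges 667 nm fluorescence with per-spot signal-to-noise over triplicate slides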
[5] = target: Follistatin (Homo sapiens) (UniProt P19883); experiment: FST protein binding to printed compounds – biochemical, small-molecule microarray, 635/667 nm fluorescence, primary screen (AID 1132); details: 635 nm fluorescence, higher = more signal
[6] = target: Fibroblast growth factor 2 (Homo sapiens) (UniProt P09038); experiment: basic fibroblast growth factor binding to printed compounds – biochemical, small-molecule microarray, 635/667 nm fluorescence, primary screen (AID 1133); details: FGF2, fluorescence 635/667, higher = more signal
[7] = JC-1 mitochondrial potential readout, lung cancer cells – cell-based, A549, JC-1 fluorescence, basal, 24 h, 100 nL, profiling panel (AID 1138); details: higher = more signal;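 also: A549 lung adenocarcinoma cells under basal conditions with no added stimulus; test concentration not given here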
Lefty1 = Lefty1 protein binding to printed compounds – biochemical, small-molecule microarray, 635/667 nm fluorescence, primary screen (AID 1139); details: fluorescence 635/667, higher = more signal
[8] = test system: wheat germ agglutinin (Triticum aestivum), Alexa647-labelled; experiment: Alexa647-WGA lectin binding to printed small molecules – biochemical, small-molecule microarray, 635/667 nm fluorescence, artefact control for SMM control-protein annotation, profiling panel (AID 1140); details: WGA-A647 binding, 635 nm fluorescence, higher = more signal;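 also: score merges 667 nm feature emission with signal to noise over triplicate slides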
[9] = target: Luciferin 4-monooxygenase (Photinus pyralis) (UniProt P08659); experiment: inhibition of purified Photinus pyralis luciferase – biochemical, luminescence, purified enzyme, 2006 set, primary screen (AID 1141); details: purified firefly luciferase, SteadyGlo luminescence, 30 min; higher = more signal, called active from +8 up or from −8 down;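 also: cell-free assay with purified firefly luciferase at 100 ng per well in PBS; test concentration not given here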
[10] = test system: Wnt5a (protein binding on small-molecule microarray); experiment: small molecules binding Wnt5a protein – biophysical, small-molecule microarray, 635/667 nm fluorescence, primary screen (AID 1142); details: 635 nm fluorescence, higher = more signal;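 also: fluorescence read at 667 nm with signal to noise per printed feature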
[11] = ATP-based viability of Huh7 replicon cells – cell-based, CellTiter-Glo luminescence, basal, 48 h, cytotoxicity control for HCV replication inhibitor project, primary screen (AID 1143); details: higher = more signal, called active from +8 up or from −8 down;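 also: Huh7 hepatoma cells carrying a hepatitis C replication reporter with no stimulus; test concentration not given here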
[12] = Pseudomonas biofilm growth suppression – PAO1 strain, BacTiter-Glo luminescence, LB-PBS, primary screen (AID 1144); details: P. aeruginosa PAO1 biofilm, 12 h, higher = more signal
[13] = basal CRE-LacZ reporter activity in PC12 – cell-based, unstimulated, primary screen (AID 1145); details: no forskolin, luminescence, 4.5 h, higher = more signal, called active from +8 up or from −8 down
[14] = forskolin-driven CRE-LacZ activity in PC12 – cell-based, CRE-LacZ reporter, forskolin-stimulated, primary screen (AID 1146); details: luminescence, 4.5 h, higher = more signal, called active from +8 up or from −8 down;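 also: PC12 cells with 6xCRE LacZ reporter stimulated by forskolin 10 µM; beta-galactosidase reporter signal reflecting CREB driven transcription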
[15] = target: Streptavidin (Streptomyces avidinii) (UniProt P22629); experiment: compounds binding control protein streptavidin – biophysical, small-molecule microarray, 635/667 nm fluorescence, artefact control for SMM compound annotation, primary screen (AID 1147); details: higher = more signal;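 also: signal reflects streptavidin binding to arrayed compounds as a control protein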
[16] = probe aInhba binding on compound microarray – biochemical, small-molecule microarray, 635/667 nm fluorescence, primary screen (AID 1148); details: higher = more signal;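 also: score merges 667nm spot fluorescence with signal-to-noise for antibody binding to printed compounds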
Torsin-1A (Homo sapiens) [17] = target: Torsin-1A (Homo sapiens) (UniProt O14656); experiment: TOR1A wild-type binding on microarray – cell lysate, small-molecule microarray, lysate, 635/667 nm, primary screen (AID 1149); details: COS7 hTOR1A-WT lysate, 635 nm fluorescence, higher = more signal
Torsin-1A (Homo sapiens) [18] = target: Torsin-1A (Homo sapiens) (UniProt O14656); experiment: torsin A mutant lysate binding on microarrays – cell lysate, small-molecule microarray, COS7 lysate, 635/667 nm fluorescence, primary screen (AID 1150); details: COS7 hTOR1A mutant lysate, 635 nm fluorescence, higher = more signal;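 also: score pools 667 nm emission and signal to noise measuring lysate protein binding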
[19] = test system: Sonic hedgehog protein (Shh); experiment: Sonic hedgehog microarray binding compounds – biochemical, small-molecule microarray, 635/667 nm fluorescence, primary screen (AID 1151); details: 635 nm fluorescence, higher = more signal;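 also: Shh protein binding to compounds spotted on small-molecule microarray slides; score combines spot fluorescence intensity with signal-to-noise across triplicate slides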

Sequence of Streptavidin (Streptomyces avidinii) (P22629 whole entry, looked up): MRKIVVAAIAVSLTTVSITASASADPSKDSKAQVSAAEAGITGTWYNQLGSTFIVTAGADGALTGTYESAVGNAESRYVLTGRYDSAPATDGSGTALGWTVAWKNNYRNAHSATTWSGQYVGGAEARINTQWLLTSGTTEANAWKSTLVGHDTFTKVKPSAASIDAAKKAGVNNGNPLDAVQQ
Sequence of Follistatin (Homo sapiens) (P19883 whole entry, looked up): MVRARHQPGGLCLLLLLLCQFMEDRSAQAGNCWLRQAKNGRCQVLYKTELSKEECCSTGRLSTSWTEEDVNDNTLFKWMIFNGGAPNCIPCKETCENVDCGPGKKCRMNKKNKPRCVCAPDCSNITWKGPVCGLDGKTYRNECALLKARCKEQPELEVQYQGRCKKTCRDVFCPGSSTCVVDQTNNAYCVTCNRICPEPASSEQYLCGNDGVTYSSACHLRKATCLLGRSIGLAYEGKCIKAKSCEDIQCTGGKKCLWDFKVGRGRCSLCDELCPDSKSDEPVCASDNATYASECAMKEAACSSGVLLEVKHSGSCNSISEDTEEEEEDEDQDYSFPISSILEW
Sequence of Torsin-1A (Homo sapiens) (O14656 whole entry, looked up): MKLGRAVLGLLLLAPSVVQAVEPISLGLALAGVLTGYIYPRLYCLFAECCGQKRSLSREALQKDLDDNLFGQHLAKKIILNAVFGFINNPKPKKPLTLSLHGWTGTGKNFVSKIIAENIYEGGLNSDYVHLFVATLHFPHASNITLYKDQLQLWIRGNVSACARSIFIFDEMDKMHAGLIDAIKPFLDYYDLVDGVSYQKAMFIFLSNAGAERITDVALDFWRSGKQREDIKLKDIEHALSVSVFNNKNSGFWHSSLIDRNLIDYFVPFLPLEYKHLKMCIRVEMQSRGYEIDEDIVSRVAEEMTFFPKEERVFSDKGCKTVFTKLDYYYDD
Sequence of Focal adhesion kinase 1 (Homo sapiens) (Q05397 whole entry, looked up): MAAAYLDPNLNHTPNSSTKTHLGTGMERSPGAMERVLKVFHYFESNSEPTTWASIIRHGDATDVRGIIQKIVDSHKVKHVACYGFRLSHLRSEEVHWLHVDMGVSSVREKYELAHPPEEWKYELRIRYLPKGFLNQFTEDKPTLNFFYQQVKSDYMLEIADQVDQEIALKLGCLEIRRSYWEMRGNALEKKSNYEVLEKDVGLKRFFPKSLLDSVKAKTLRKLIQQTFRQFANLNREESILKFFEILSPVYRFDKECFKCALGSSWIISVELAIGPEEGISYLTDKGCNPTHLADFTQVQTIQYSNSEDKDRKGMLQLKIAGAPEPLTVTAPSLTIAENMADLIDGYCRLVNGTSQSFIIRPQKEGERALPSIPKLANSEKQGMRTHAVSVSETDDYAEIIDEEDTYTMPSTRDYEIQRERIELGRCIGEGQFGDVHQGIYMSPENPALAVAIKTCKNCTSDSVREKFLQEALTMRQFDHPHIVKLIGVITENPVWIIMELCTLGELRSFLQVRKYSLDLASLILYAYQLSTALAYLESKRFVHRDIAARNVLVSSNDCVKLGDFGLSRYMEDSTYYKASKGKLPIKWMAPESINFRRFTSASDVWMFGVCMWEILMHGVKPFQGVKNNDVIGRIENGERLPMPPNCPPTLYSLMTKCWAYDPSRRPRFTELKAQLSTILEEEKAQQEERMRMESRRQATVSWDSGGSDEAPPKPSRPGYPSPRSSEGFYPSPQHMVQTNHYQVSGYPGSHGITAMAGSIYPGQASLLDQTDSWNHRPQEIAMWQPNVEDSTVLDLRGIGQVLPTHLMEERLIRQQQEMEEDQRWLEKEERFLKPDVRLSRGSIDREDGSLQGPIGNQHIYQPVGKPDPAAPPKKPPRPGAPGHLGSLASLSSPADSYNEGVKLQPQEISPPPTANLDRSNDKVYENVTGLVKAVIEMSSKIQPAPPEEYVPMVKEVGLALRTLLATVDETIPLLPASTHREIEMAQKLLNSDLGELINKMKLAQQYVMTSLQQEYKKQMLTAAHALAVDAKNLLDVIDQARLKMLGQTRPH
Sequence of Luciferin 4-monooxygenase (Photinus pyralis) (P08659 whole entry, looked up): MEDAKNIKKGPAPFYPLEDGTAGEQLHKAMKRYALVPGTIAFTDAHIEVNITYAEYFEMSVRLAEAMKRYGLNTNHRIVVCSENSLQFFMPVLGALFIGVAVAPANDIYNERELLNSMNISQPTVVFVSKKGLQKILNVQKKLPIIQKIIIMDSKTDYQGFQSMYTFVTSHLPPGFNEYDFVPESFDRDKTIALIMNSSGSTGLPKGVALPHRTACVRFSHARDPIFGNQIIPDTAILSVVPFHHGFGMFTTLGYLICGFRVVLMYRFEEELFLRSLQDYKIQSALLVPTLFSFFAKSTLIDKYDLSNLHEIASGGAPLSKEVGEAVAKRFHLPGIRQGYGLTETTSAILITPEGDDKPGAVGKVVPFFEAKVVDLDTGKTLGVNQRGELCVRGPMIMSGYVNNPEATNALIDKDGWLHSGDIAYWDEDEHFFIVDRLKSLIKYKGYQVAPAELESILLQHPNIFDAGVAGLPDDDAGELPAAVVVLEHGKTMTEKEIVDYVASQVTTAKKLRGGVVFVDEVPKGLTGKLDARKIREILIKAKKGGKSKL
Sequence of Fibroblast growth factor 2 (Homo sapiens) (P09038 whole entry, looked up): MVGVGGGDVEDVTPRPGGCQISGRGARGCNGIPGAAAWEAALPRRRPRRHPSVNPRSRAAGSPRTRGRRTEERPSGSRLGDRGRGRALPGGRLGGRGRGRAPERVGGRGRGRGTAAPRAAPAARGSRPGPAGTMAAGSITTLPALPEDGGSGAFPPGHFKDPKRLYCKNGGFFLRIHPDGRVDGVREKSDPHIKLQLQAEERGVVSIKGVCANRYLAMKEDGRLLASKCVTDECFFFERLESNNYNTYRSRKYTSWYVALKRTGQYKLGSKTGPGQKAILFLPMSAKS

Row | Compound | composite z-score [1] | composite z-score [2] | composite z-score [3] | composite z-score [4] | composite z-score [5] | composite z-score [6] | z-score [7] | composite z-score (Lefty1) | composite z-score [8] | z-score [9] | composite z-score [10] | z-score [11] | z-score [12] | z-score [13] | z-score [14] | composite z-score [15] | composite z-score [16] | composite z-score (Torsin-1A (Homo sapiens) [17]) | composite z-score (Torsin-1A (Homo sapiens) [18]) | composite z-score [19]
1 | O=C1O[C@H](c2ccccc2)[C@H](c2ccccc2)N2[C@H]1[C@@H](C(=O)NC[C@H](O)c1ccccc1)[C@]1(C(=O)Nc3ccc(C#CC4=CCCCC4)cc31)[C@H]2c1ccc(O)cc1 | 1.86 | 1.17 | 0.191 | 0.826 | 1.35 | 1.59 | -1.38 | 0.82 | 0.331 | -1.5 (inactive) | 0.688 | -5.36 (inactive) | -0.354 (inactive) | -0.602 (inactive) | -0.912 (inactive) | 0.758 | 0.121 | 0.769 | 1.08 | 1.51
2 | Cc1ccc(N2C(=O)c3ccccc3[C@@H](C(=O)NCC(C)C)[C@@H]2c2ccc(CO)cc2)nc1 | 0.0133 | -0.871 | -0.451 | -0.877 | -0.186 | -0.246 | 0.738 | -0.609 | -0.674 | -0.663 (inactive) | -0.0957 | -0.308 (inactive) | 0.504 (inactive) | -0.295 (inactive) | 0.892 (inactive) | -1.45 | -0.231 | -1.67 | -1.47 | -0.0902
3 | COC(=O)c1c2oc(c1C(=O)OC)C(=O)N[C@H](Cc1ccccc1)Cn1nncc1C1(CCCCC1)NC(=O)N[C@H](CO)CC2 | 0.265 | 0.275 | 0.13 | -0.0472 | 0.373 | 0.1 | 3.5 | 0.553 | -0.0322 | -0.676 (inactive) | 0.159 | -0.11 (inactive) | -0.318 (inactive) | 1.75 (inactive) | 0.154 (inactive) | 0.412 | 0.0154 | -0.0688 | -0.0459 | 0.798
4 | COCCOC(=O)N1C(=O)[C@@]2(c3cc(C#CC4=CCCCC4)ccc31)[C@H](c1ccc(OCCO)cc1)N1[C@H](c3ccccc3)[C@H](c3ccccc3)OC(=O)[C@H]1[C@@H]2C(=O)Nc1nc2ccccc2s1 | 0.317 | 1.18 | 0.358 | 0.929 | 1.19 | 0.571 | -2.19 | 0.982 | 0.53 | -2.79 (inactive) | 0.329 | -3.52 (inactive) | -2.45 (inactive) | -1.16 (inactive) | -0.482 (inactive) | 1.27 | -0.0178 | -0.0779 | 0.394 | 0.911
5 | CCCNC(=O)[C@@]1(C)c2ccccc2C(=O)N(Cc2cc(C(F)(F)F)cc(C(F)(F)F)c2)[C@H]1c1ccc(CO)cc1 | 2.41 | 0.903 | 0.147 | 0.267 | 0.127 | 0.68 | -0.704 | -0.524 | 0.463 | 0.517 (inactive) | -0.332 | -5.52 (inactive) | -0.889 (inactive) | 0.0548 (inactive) | 0.532 (inactive) | -0.974 | -0.128 | -0.0659 | -0.216 | 0.103
6 | O=C1O[C@H](c2ccccc2)[C@H](c2ccccc2)N2[C@H]1[C@@H](C(=O)N1CCCCCCC1)[C@]1(C(=O)Nc3ccc(C#CC4=CCCCC4)cc31)[C@H]2c1ccc(O)cc1 | 3.04 | 1.36 | 5.6 | 0.535 | 1.56 | 1.22 | -0.233 | 1.82 | 1.81 | 0.289 (inactive) | 2.45 | -5.14 (inactive) | -1.54 (inactive) | -1.43 (inactive) | -0.464 (inactive) | 4.23 | 1.98 | 3.97 | 3.82 | 2.29
7 | C=C(C(=O)CC[C@H](OC(=O)c1cccnc1)c1ccccc1OCCO)C(C)C | 0.971 | 0.834 | 0.092 | 0.101 | 1.42 | 1.83 | 0.0404 | 1.44 | 0.0398 | -0.0549 (inactive) | 1.14 | -1.13 (inactive) | -0.467 (inactive) | 2.22 (inactive) | 0.716 (inactive) | -0.383 | -0.168 | 2.32 | 1.54 | 2.27
8 | Cc1ccc(N2C(=O)c3ccccc3[C@@H](C(=O)NC(C)C)[C@@H]2c2ccc(CO)cc2)nc1 | 0.621 | 0.708 | -0.291 | -0.756 | 0.931 | 1.55 | -1.05 | -0.362 | 0.692 | 1.25 (inactive) | 0.635 | -2.73 (inactive) | -1.83 (inactive) | 0.351 (inactive) | 0.807 (inactive) | -0.896 | -0.104 | -1.73 | 2.08 | -0.473
9 | CN1C(=O)C2C=CC(C(O)C(C)(C)C)N(Nc3ccccc3)C2C1=O (stereo not given) | 0.218 | -0.178 | 0.694 | -0.0163 | -0.288 | -0.695 | 0.31 | -1.06 | -0.062 | 0.856 (inactive) | 0.04 | 1.07 (inactive) | -0.101 (inactive) | 0.24 (inactive) | 0.124 (inactive) | 0.0034 | -0.157 | 0.392 | -0.419 | -0.624
10 | C=CCC(OC(C)=O)[C@@H]1[C@@H](N(Cc2cc3ccccc3o2)C(=O)c2cccc3ccccc23)c2cc(OCCCO)ccc2N1C(=O)Cc1ccc2ccccc2c1 (stereo not given in full) | 0.166 | -0.273 | -0.0768 | 0.571 | 0.416 | 0.439 | -0.274 | -0.0817 | -0.157 | 0.209 (inactive) | 0.0744 | -1.62 (inactive) | 0.303 (inactive) | 0.992 (inactive) | -0.333 (inactive) | 0.435 | -0.0589 | -0.213 | -0.146 | 0.191
